The record followed here is PubChem BioAssay (NCI).

This is part of a sample that, as a whole, favours compounds with a hit. Of some 79,000 tested, about 15% had one in any assay. A number with no mark means an inactive call. Active and inactive are the calls of the source. Rule as the data show it: active = growth inhibition above about 70%; inactive = the rest.

Test [1] is described as follows: NCI Yeast Anticancer Drug Screen. Data for the rad50 strain (AID 155).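 Also: 0% = growth of vehicle-only cultures of the same strain.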 The following applies: S. cerevisiae rad50 strain growth inhibition, stronger effect = higher value. In outline:
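Yeast carrying a defined DNA repair defect were exposed to test compounds, and growth was compared with vehicle-treated controls to give percent inhibition.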

Test [2] in a line: NCI Yeast Anticancer Drug Screen. Data for the mec2-1 strain (AID 157). The note with it: S. cerevisiae mec2-1 strain, stronger effect = higher value. In outline:
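Cells of the genetically defined mec2-1 yeast strain are incubated with test compound. Inhibition of growth is calculated against vehicle-treated controls.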

The nature of test [3]: NCI Yeast Anticancer Drug Screen. Data for the sgs1 mgt1 strain (AID 161).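 Also: 0% = growth of cultures given vehicle only.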 The following applies: S. cerevisiae sgs1 mgt1 strain, stronger effect = higher value. In outline:
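Inhibition of yeast growth, normalised to vehicle-treated controls, is reported for a strain bearing genetic alterations in DNA damage repair.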

Test [4] is described as follows: NCI Yeast Anticancer Drug Screen. Data for the cln2 rad14 strain (AID 165).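 Also: 0% = growth equal to vehicle treated cultures.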 The note with it: S. cerevisiae cln2 rad14 strain, stronger effect = higher value. In outline: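 The screen exposed genetically defined yeast (cln2 rad14) to test compounds and scored growth inhibition relative to vehicle-treated controls.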
A short description of test [5]: NCI Yeast Anticancer Drug Screen. Data for the bub3 strain (AID 167). The note with it: S. cerevisiae bub3 mutant strain, stronger effect = higher value. In outline:
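Compounds were applied to a genetically altered yeast strain carrying a cell-cycle control defect. Growth inhibition was scored against vehicle-treated controls.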

Test [6] in a line: NCI Yeast Anticancer Drug Screen. Data for the mlh1 rad18 strain (AID 175). The note with it: S. cerevisiae mlh1 rad18 strain growth inhibition, stronger effect = higher value. In outline:
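Compound-treated yeast growth, normalised to vehicle controls. Strain bears defined DNA repair mutations.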

The mark [7] stands for this setting: at 5.0 µM (retest, dose inferred, filed as 0.5).
Setting [8] is: at 50.0 µM (retest, dose inferred, filed as 5.0).

On to `O=C(CNCc1ccccc1)c1ccc(Cl)cc1`, for which the growth inhibition in test [1] (setting [7]) is -3%; in test [1] (setting [8]), -6%; in test [1] (at 50.0 µM), 11.6%; in test [2] (setting [7]) it was -2%; in test [2] (setting [8]), 6%; in test [2] (at 50.0 µM), 1.45%. Further, the growth inhibition is -3% in test [3] (setting [7]); 17% in test [3] (setting [8]); 8.4% in test [3] (at 50.0 µM); -1% in test [4] (setting [7]); -22% in test [4] (setting [8]); 24.6% in test [4] (at 50.0 µM). The growth inhibition in test [5] (setting [7]) was -2%; in test [5] (setting [8]), 35%; in test [5] (at 50.0 µM), -7.85%; in test [6] (setting [7]) it was -4%; in test [6] (setting [8]), 14%; in test [6] (at 50.0 µM), 14.5%.

On to `CC(C)(C)C(NO)C(O)N1CCCCC1` (stereo not given), for which the growth inhibition in test [1] (setting [7]) is -155%; in test [1] (setting [8]), -141%; in test [1] (at 50.0 µM), 20.2%; in test [2] (setting [7]) it was -53%; in test [2] (setting [8]), -52%; in test [2] (at 50.0 µM) it was 6.25%. In addition, the growth inhibition in test [3] (setting [7]) is -59%; in test [3] (setting [8]), -63%; in test [3] (at 50.0 µM), 17.1%; in test [4] (setting [7]) it was -63%; in test [4] (setting [8]), -57%; in test [4] (at 50.0 µM) it was 50%. Also, the growth inhibition in test [5] (setting [7]) was -69%; in test [5] (setting [8]), -73%; in test [5] (at 50.0 µM), -4%; in test [6] (setting [7]), -118%; in test [6] (setting [8]), -105%; in test [6] (at 50.0 µM) it was 12.4%.

In the case of `O=C(CCCl)Nc1ccc(CCC(=O)c2ccccc2NC(=O)CCCl)cc1`, the growth inhibition in test [1] (setting [7]) is -10%; in test [1] (setting [8]), 23%; in test [1] (at 50.0 µM), 69.2%; in test [2] (setting [7]) it was -9%; in test [2] (setting [8]), -4%; in test [2] (at 50.0 µM) it was 64.4%. Besides, the growth inhibition was -7% in test [3] (setting [7]); 59% in test [3] (setting [8]); 81.8% (active) in test [3] (at 50.0 µM); -24% in test [4] (setting [7]); -22% in test [4] (setting [8]); 27.9% in test [4] (at 50.0 µM). Besides, the growth inhibition was -8% in test [5] (setting [7]); 19% in test [5] (setting [8]); 10.8% in test [5] (at 50.0 µM); -11% in test [6] (setting [7]); -6% in test [6] (setting [8]); 54.3% in test [6] (at 50.0 µM).

In the case of `CCCCCCC[n+]1ccc(C(=O)c2ccccc2)cc1`, the growth inhibition is 99% (active) in test [1] (setting [7]); 99% (active) in test [1] (setting [8]); 99.4% (active) in test [1] (at 50.0 µM); 100% (active) in test [2] (setting [7]); 99% (active) in test [2] (setting [8]); 94.3% (active) in test [2] (at 50.0 µM). Besides, the growth inhibition in test [3] (setting [7]) is 100% (active); in test [3] (setting [8]), 100% (active); in test [3] (at 50.0 µM), 99.5% (active); in test [4] (setting [7]) it was 99% (active); in test [4] (setting [8]) it was 100% (active); in test [4] (at 50.0 µM), 80.2% (active). In addition, the growth inhibition in test [5] (setting [7]) was 99% (active); in test [5] (setting [8]) it was 99% (active); in test [5] (at 50.0 µM) it was 99.3% (active); in test [6] (setting [7]) it was 99% (active); in test [6] (setting [8]) it was 99% (active); in test [6] (at 50.0 µM), 99.5% (active).

In the case of `O=C(N/C(=C\c1nc2ccccc2s1)c1ccccc1O)c1ccccc1`, the growth inhibition in test [1] (setting [7]) was -10%; in test [1] (setting [8]), 68%; in test [1] (at 50.0 µM), 29.8%; in test [2] (setting [7]), 7%; in test [2] (setting [8]), 30%; in test [2] (at 50.0 µM), 12.3%. Also, the growth inhibition in test [3] (setting [7]) was -16%; in test [3] (setting [8]) it was 31%; in test [3] (at 50.0 µM) it was 38.5%; in test [4] (setting [7]), 2%; in test [4] (setting [8]), 41%; in test [4] (at 50.0 µM) it was 17.2%. Further, the growth inhibition is -5% in test [5] (setting [7]); 75% (active) in test [5] (setting [8]); 32.4% in test [5] (at 50.0 µM); 19% in test [6] (setting [7]); 37% in test [6] (setting [8]); 32% in test [6] (at 50.0 µM).

Turning to `CCOC(=O)Cc1cc(=O)oc2c(CN3CCN(c4ccc(C)cc4)CC3)c(O)ccc12`, the growth inhibition in test [1] (setting [7]) was 3%; in test [1] (setting [8]), 55%; in test [1] (at 50.0 µM) it was 60.8%; in test [2] (setting [7]), 3%; in test [2] (setting [8]) it was 77% (active); in test [2] (at 50.0 µM), 51.7%. The growth inhibition in test [3] (setting [7]) is -1%; in test [3] (setting [8]), 87% (active); in test [3] (at 50.0 µM), 38.2%; in test [4] (setting [7]) it was 8%; in test [4] (setting [8]) it was 74% (active); in test [4] (at 50.0 µM) it was 1.2%. The growth inhibition in test [5] (setting [7]) was 7%; in test [5] (setting [8]), 86% (active); in test [5] (at 50.0 µM), 26.8%; in test [6] (setting [7]), 3%; in test [6] (setting [8]), 81% (active); in test [6] (at 50.0 µM) it was 78.8% (active).

With `COc1ccc2nc3cccc([N+](=O)[O-])c3c(NCCN(C)C)c2c1`, the growth inhibition in test [1] (setting [7]) was 86% (active); in test [1] (setting [8]), 95% (active); in test [1] (at 50.0 µM), 80% (active); in test [2] (setting [7]), 95% (active); in test [2] (setting [8]), 98% (active); in test [2] (at 50.0 µM) it was 88.5% (active). The growth inhibition in test [3] (setting [7]) was 87% (active); in test [3] (setting [8]), 74% (active); in test [3] (at 50.0 µM), 84.5% (active); in test [4] (setting [7]) it was 92% (active); in test [4] (setting [8]), 97% (active); in test [4] (at 50.0 µM) it was 83% (active). Moreover, the growth inhibition is 36% in test [5] (setting [7]); 96% (active) in test [5] (setting [8]); 82.2% (active) in test [5] (at 50.0 µM); 92% (active) in test [6] (setting [7]); 97% (active) in test [6] (setting [8]); 79.6% (active) in test [6] (at 50.0 µM).

In the case of `CC(c1ccccc1)C(C(=O)O)(c1ccccc1)c1ccccc1` (stereo not given), the growth inhibition in test [1] (setting [7]) is 80% (active); in test [1] (setting [8]), 4%; in test [1] (at 50.0 µM) it was 99.4% (active); in test [2] (setting [7]), 76% (active); in test [2] (setting [8]) it was 7%; in test [2] (at 50.0 µM) it was 99.3% (active). Besides, the growth inhibition in test [3] (setting [7]) is 61%; in test [3] (setting [8]), 26%; in test [3] (at 50.0 µM) it was 99.7% (active); in test [4] (setting [7]), 81% (active); in test [4] (setting [8]), 12%; in test [4] (at 50.0 µM) it was 99.3% (active). Besides, the growth inhibition in test [5] (setting [7]) is 76% (active); in test [5] (setting [8]), -3%; in test [5] (at 50.0 µM) it was 99.5% (active); in test [6] (setting [7]), 84% (active); in test [6] (setting [8]) it was 8%; in test [6] (at 50.0 µM) it was 99.3% (active).

As for `CC(C)(C)C1CCC2c3c([nH]c4ccccc34)C3C(=O)N(c4ccc(C(=O)O)cc4)C(=O)C3C2C1` (stereo not given), the growth inhibition in test [1] (setting [7]) is 98% (active); in test [1] (setting [8]), 98% (active); in test [1] (at 50.0 µM), 96.3% (active); in test [2] (setting [7]) it was 99% (active); in test [2] (setting [8]) it was 99% (active); in test [2] (at 50.0 µM), 99.2% (active). Moreover, the growth inhibition in test [3] (setting [7]) was 99% (active); in test [3] (setting [8]), 99% (active); in test [3] (at 50.0 µM) it was 98.5% (active); in test [4] (setting [7]) it was 89% (active); in test [4] (setting [8]), 98% (active); in test [4] (at 50.0 µM) it was 99.4% (active). Further, the growth inhibition in test [5] (setting [7]) was 74% (active); in test [5] (setting [8]), 99% (active); in test [5] (at 50.0 µM), 99.3% (active); in test [6] (setting [7]), 97% (active); in test [6] (setting [8]), 99% (active); in test [6] (at 50.0 µM), 98.8% (active).

Turning to `N#CCN1CCCCCc2ccccc21`, the growth inhibition in test [1] (setting [7]) is -4%; in test [1] (setting [8]) it was -3%; in test [1] (at 50.0 µM), -26.6%; in test [2] (setting [7]) it was 0%; in test [2] (setting [8]) it was -18%; in test [2] (at 50.0 µM), -12.7%. Moreover, the growth inhibition is -29% in test [3] (setting [7]); -29% in test [3] (setting [8]); -3.15% in test [3] (at 50.0 µM); 9% in test [4] (setting [7]); -1% in test [4] (setting [8]); 11.2% in test [4] (at 50.0 µM). For the same molecule, the growth inhibition is -14% in test [5] (setting [7]); -32% in test [5] (setting [8]); -3.2% in test [5] (at 50.0 µM); -18% in test [6] (setting [7]); -18% in test [6] (setting [8]); -7.65% in test [6] (at 50.0 µM).
